SMILES strings stand for the structures. The panel holds about 83,000 compounds, 20% with a hit somewhere; the sample as a whole holds those more often.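 Single-concentration screen, 48 h exposure, 96-well plates. Endpoint: percent growth. Below 10 = active.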 Unmarked numbers belong to inactive results. Active and inactive are the calls of the source.

Some test systems named below: T-47D breast; BT-549 breast; MDA-MB-435 melanoma; SW-620 colon; MCF7 breast; HCT-116 colon; HCC-2998 colon; KM12 colon.
What all share (test): NCI-60 one-dose screen, 48 h (100 = growth as untreated, 0 = no growth, -100 = all killed)
What all share (conditions): 10 µM unless noted

Take `Brc1ccc2[nH]cc(-c3nonc3-c3c[nH]c4ccccc34)c2c1`: the growth was 5.65% (active) in the experiment on T-47D breast; 73.9% in the experiment with BT-549 breast; 47.1% with MDA-MB-435 melanoma; 60.4% in the experiment with SW-620 colon; 29.3% with MCF7 breast; 36.9% with HCT-116 colon. The growth is 21.5% in the experiment with HCC-2998 colon and 16% in the experiment on KM12 colon.
For `COc1ccc2cc(C(=O)c3coc4ccc(O)cc34)ccc2c1`, the growth in the experiment on T-47D breast is 84.2%; in the experiment with BT-549 breast, 94.2%; in the experiment with MDA-MB-435 melanoma, 104%; in the experiment with SW-620 colon, 116%; in the experiment on MCF7 breast it was 37.5%; in the experiment on HCT-116 colon, 94%. The figures for the growth in the experiment on HCC-2998 colon and in the experiment on KM12 colon were 103% and 90.3%, respectively.
As for `O=C1/C(=C/c2ccc(F)cc2)COc2ccc(O)cc21`, the growth in the experiment on T-47D breast was 86.6%; in the experiment on BT-549 breast, 78.2%; with MDA-MB-435 melanoma, 62.9%; in the experiment with SW-620 colon, 26%; in the experiment with MCF7 breast it was 7.92% (active); with HCT-116 colon, 23.6%. The growth is 90% in the experiment on HCC-2998 colon and 45.9% with KM12 colon.
For the molecule `O=C(CSc1nc2sc3c(c2c(=O)n1-c1ccccc1)CCCCC3)N/N=C/c1ccc(F)cc1`, the growth was 16.9% in the experiment with T-47D breast; 48.4% in the experiment with BT-549 breast; 70% in the experiment with MDA-MB-435 melanoma; 53% in the experiment with SW-620 colon; 26.8% in the experiment on MCF7 breast; -26.2% (active) in the experiment with HCT-116 colon. Moreover, the growth in the experiment on HCC-2998 colon is 106%; in the experiment on KM12 colon, 42.6%.
Consider `CN(C)CCCC1(c2ccc(F)cc2)OCc2cc(-c3cncc4ccccc34)ccc21` (configuration not stated), for which the growth is 55.9% in the experiment on T-47D breast; 76.8% in the experiment on BT-549 breast; 8.32% (active) in the experiment on MDA-MB-435 melanoma; 34.2% in the experiment with SW-620 colon; 23.5% in the experiment with MCF7 breast; 22.5% with HCT-116 colon. The growth in the experiment with HCC-2998 colon was 7.15% (active); in the experiment on KM12 colon, 34.5%.
For `COc1ccc2c(O)c(/C=C3\N=Nc4ccccc43)oc2c1C[C@@H]1CCNC[C@H]1F`, the growth in the experiment with T-47D breast was 94.3%; in the experiment on BT-549 breast, 73.8%; in the experiment with MDA-MB-435 melanoma, 68.3%; with SW-620 colon it was 6.01% (active); with MCF7 breast, 18.3%; with HCT-116 colon, -68.2% (active). The growth with HCC-2998 colon is 78%; in the experiment with KM12 colon, 10.9%.
For the molecule `O=C1C(Cl)=C(Nc2ccc(O)cc2)C(=O)N1Cc1ccc(Cl)cc1`, the growth in the experiment on T-47D breast was 66.5%; in the experiment with BT-549 breast, 43.2%; in the experiment on MDA-MB-435 melanoma it was -30.6% (active); with SW-620 colon, 17.6%; in the experiment with MCF7 breast, 18.1%; in the experiment with HCT-116 colon it was 30.9%. Besides, the growth is 79.9% in the experiment on HCC-2998 colon and 14.9% with KM12 colon.
Take `C=C(C)[C@@H]1CC[C@]2(C(=O)NCCNCCN)CC[C@]3(C)[C@H](CC[C@@H]4[C@@]5(C)C/C(=C/c6ccncc6)C(=O)C(C)(C)[C@@H]5CC[C@]43C)[C@@H]12`: the growth is 80.8% in the experiment with T-47D breast; 95.2% with BT-549 breast; 92.7% in the experiment on MDA-MB-435 melanoma; 92.7% in the experiment with SW-620 colon; 97.6% in the experiment on MCF7 breast; 83.7% with HCT-116 colon. The growth with HCC-2998 colon is 91.6%; in the experiment on KM12 colon, 96.9%.
Turning to `Cc1c(-c2nc3ccc(F)cc3c(=O)[nH]2)c2ccccc2n1C`, the growth in the experiment with T-47D breast is 36.1%; in the experiment on BT-549 breast, 43.8%; in the experiment with MDA-MB-435 melanoma, -38.8% (active); in the experiment with SW-620 colon, 16.1%; with MCF7 breast, 19.1%; in the experiment with HCT-116 colon, 25.1%. The growth with HCC-2998 colon is 53%; with KM12 colon, 22%.
`COc1cc(/C=C\c2cc(/C=C\c3ccc(O)c(OC)c3)n(C(=O)COc3ccc(Cl)cc3Cl)n2)ccc1O`: the growth was 15% with T-47D breast; 1.41% (active) in the experiment with BT-549 breast; -12.1% (active) in the experiment on MDA-MB-435 melanoma; 16.7% in the experiment with SW-620 colon; 4.21% (active) with MCF7 breast; 3.48% (active) in the experiment with HCT-116 colon. Moreover, the growth in the experiment on HCC-2998 colon was 38.5%; in the experiment on KM12 colon, 9.93% (active).
`N#C/C(=C\c1ccc(-c2ccc(Cl)cc2)o1)C(=O)Nc1ncc(Cc2ccc(Cl)cc2)s1`: the growth is 14.3% with T-47D breast; 58.2% with BT-549 breast; 21.2% in the experiment with MDA-MB-435 melanoma; 13.7% with SW-620 colon; 45.9% in the experiment on MCF7 breast; 3.14% (active) with HCT-116 colon. Further, the growth was 77.5% in the experiment with HCC-2998 colon and 36.8% in the experiment with KM12 colon.
With `Fc1ccc(-c2nn(-c3ccccc3)cc2-c2nc3ccccc3o2)cc1`, the growth is 44.6% in the experiment with T-47D breast; 66.4% in the experiment on BT-549 breast; 27.8% in the experiment on MDA-MB-435 melanoma; 63.1% in the experiment with SW-620 colon; 50.9% in the experiment with MCF7 breast; 34.8% in the experiment with HCT-116 colon. Besides, the values for the growth in the experiment with HCC-2998 colon and with KM12 colon were 101% and 31.3%, respectively.
Turning to `Cc1ccc(C2=Nc3c(N)ncnc3NC(c3ccc4c(c3)OCO4)C2)cc1` (configuration not stated), the growth in the experiment on T-47D breast was 70.5%; in the experiment on BT-549 breast, 61.4%; in the experiment with MDA-MB-435 melanoma it was -34.5% (active); in the experiment with SW-620 colon, 18.3%; in the experiment on MCF7 breast, 25.9%; with HCT-116 colon it was 47%. For the same molecule, the figures for the growth in the experiment on HCC-2998 colon and in the experiment with KM12 colon were 2.97% (active) and 35.3%, respectively.
With `O=C(Cn1cc(CN2CCCCCC2)nn1)Nc1ccc2c(ccn2Cc2ccccc2)c1`, the growth in the experiment with T-47D breast is 69.8%; with BT-549 breast, 86.9%; with MDA-MB-435 melanoma it was 96.6%; in the experiment on SW-620 colon, 96.9%; in the experiment on MCF7 breast it was 90.2%; in the experiment on HCT-116 colon it was 95%. In addition, the values for the growth in the experiment on HCC-2998 colon and in the experiment with KM12 colon were 97.6% and 93.8%, respectively.

The values are drawn from PubChem BioAssay (NCI).
